# Data published in PubChem BioAssay AID1775 (NMMLSC, 2009).
# Values joined by “and” are separate entries in the source; they are usually repeats but may differ in a detail not shown here. Equal values may be shown once. Hit rate of the full screen: of about 220,000 compounds, about 820 (0.37%) were called active. Rule as the data show it: active = fluorescence above about 47; inactive = the rest. The sample as a whole holds a higher share of actives than the screen did.
# Test: green autofluorescence of compounds with avidin beads – biophysical, 488/530 nm, flow cytometry, artefact control, profiling panel (AID 1775)
# Conditions: compound fluorescence 488/530 nm, at 10 µM, hits give high values
row,SMILES,fluorescence (KMESF)
1,CN=C(c1ccccc1)c1c(C)cccc1C,1 (inactive)
2,Brc1ccc(CSc2ccc(-c3ccco3)nn2)cc1,13 (inactive)
3,Cc1nnc(Nc2ccccc2F)s1,5 (inactive)
4,Cc1ccc(CN2C(=O)N/C(=C/c3cc(C)n(-c4ccccn4)c3C)C2=O)cc1,16 (inactive)
5,CC(C)CCNC(=O)CN(C(=O)Cn1nnc(-c2ccc(F)cc2)n1)C1CCCC1,14 (inactive)
6,COc1ccc(CCNC(=O)CCCCn2c(=O)[nH]c3ccccc3c2=O)cc1OC,39 (inactive)
7,O=C(COC(=O)Cn1cnc2ccccc2c1=O)NCc1ccccc1Cl,58 (active)
8,Cc1ccc2nc(-c3cccnc3)c(NC3CCCC3)n2c1,9 (inactive)
9,CCOc1cnc(C(=O)NNC(=O)c2ccccc2Br)o1,15 (inactive)
10,CC(C)(C)Nc1c(-c2cccs2)nc2ccccn12,9 (inactive)
11,Cc1c(CN2CCC(C)CC2)c(=O)n(-c2ccccc2)n1C,9 (inactive)
12,CC(=O)Nc1ccc(NC(=O)COc2ccccc2C(=O)Nc2cccc(Cl)c2Cl)cc1,14 (inactive)
13,CC(C)OCCCNc1nc2c(c(=O)n(Cc3ccccc3F)c(=O)n2C)n1C,16 (inactive)
14,CC(=O)N/N=C(\C)c1ccc(Br)cc1Br,173 (active)
15,O=C(Nc1ccc(-n2ccnc2P(=O)(O)c2ccccc2)cc1)c1ccccc1Br,81 (active)
16,Cc1ccc(-c2cn(S(=O)(=O)c3cccc([N+](=O)[O-])c3)nc2N)cc1,2 (inactive)
17,COCCCn1c(-c2cccs2)nc2nc3ccccc3nc21,6 (inactive)
18,Cc1cc(C)nc(NC(=O)/C=C/c2ccc(Cl)cc2)n1,6 (inactive)
19,O=C(c1cccc(S(=O)(=O)Nc2ccccc2Cl)c1)N1CCN(C(=O)c2ccco2)CC1,12 (inactive)
20,O=C(Cc1cccs1)Nc1cccc(-c2nc3ccccc3[nH]2)c1,14 (inactive)
21,Cc1ccccc1CN1CCN(C(=O)c2cccc(F)c2)CC1,4 (inactive)
22,Cc1cc(NC(=O)CSc2nccn2-c2ccc([N+](=O)[O-])cc2)no1,25 (inactive)
23,CC(C)/C=N/NC(=O)c1cc(Br)ccc1O,2 (inactive)
24,O=C(Cc1c[nH]c2ccccc12)OCCOC(=O)Cc1c[nH]c2ccccc12,21 (inactive)
25,CCN(CC(=O)Nc1cccc(S(N)(=O)=O)c1)Cc1nc2ccccc2c(=O)[nH]1,7 (inactive)

row,SMILES,fluorescence (KMESF)
1,Fc1cccc(CSc2nnc3ccc(-c4ccncc4)nn23)c1,6 (inactive)
2,O=C(O)Cc1csc(-c2cccc(Oc3ccccc3)c2)n1,6 (inactive) and 3 (inactive)
3,Cc1ccc(C(=O)Nc2nnc(-c3ccncc3)s2)o1,9 (inactive)
4,Cc1ccc(-c2noc(CCC(N)=O)n2)cc1,19 (inactive)
5,CN(c1ccccc1)c1ccc(/C=c2\s/c(=C(/C#N)C(=O)C(C)(C)C)n(Cc3ccco3)c2=O)cc1,453 (active)
6,CCc1cccc(C)c1N(C(=O)Cn1c(CO)nc2ccccc21)C(C)COC (centres undefined),5 (inactive)
7,CC(C(=O)NC1CCCC1)N(c1ccc(Oc2ccccc2)cc1)S(C)(=O)=O (centres undefined),9 (inactive)
8,O=C(N/N=C/c1cccc2cccnc12)[C@H]1C[C@@H]1c1ccccc1,4 (inactive)
9,C/C(=N/Nc1ccc(Cl)cc1)c1cnnc(-c2ccccc2)n1,21 (inactive)
10,CSc1ccccc1NC(=O)Cc1ccc(Br)cc1,12 (inactive)
11,Cc1ccc(S(=O)(=O)N2CCOCC2)cc1C(=O)NC(=S)N(Cc1ccccc1)C(C)C,4 (inactive)
12,COc1ccc(CCNC(=O)CN(c2ccccc2)S(C)(=O)=O)cc1,9 (inactive)
13,CC(C)Cn1cnc2c1c(=O)n(CC(O)c1ccccc1)c(=O)n2CC(C)C (centres undefined),67 (active)
14,COc1ccc(NC(=O)C2C3C=CC(C3)C2C(=O)NCc2ccccn2)c(OC)c1 (centres undefined),27 (inactive)
15,COc1ccc(CCN2C(=O)CC(N3CCC(C(N)=O)CC3)C2=O)cc1OC (centres undefined),5 (inactive)
16,COc1ccc2c(c1)cc1n2CCN=C1NN,7 (inactive)
17,Oc1[nH]c2ccc(Br)cc2c1N=Nc1nn[nH]n1,4 (inactive)
18,CC1CCc2c(c3ccccc3[nH]c2=O)O1 (centres undefined),57 (active)
19,COc1ccc(-c2nnn(CC(=O)N(CCO)C(C(=O)NC3CCCC3)c3ccc(F)cc3)n2)cc1 (centres undefined),12 (inactive)
20,COC/C=C/C1=CC2=CC(=O)C(C)(OC(=O)CCC(=O)OC)C(=O)C2=CO1 (centres undefined),10 (inactive)
21,O=C(NC1CC1)c1cccc(Br)c1,4 (inactive)
22,CC(=O)Nc1cccc(Oc2cc(C#N)c(C#N)cc2N2CCOCC2)c1,7 (inactive)
23,CCNC(=O)CCc1nc(-c2ccc(C)cc2)no1,4 (inactive)
24,O=C(COc1cccc(-n2cnnn2)c1)NCCC1=CCCCC1,5 (inactive)
25,COc1ccccc1NC(=O)C[n+]1ccccc1,10 (inactive)

row,SMILES,fluorescence (KMESF)
1,COc1cc2c(cc1OC)C(c1ccncc1)CC(=O)N2 (centres undefined),47 (active)
2,Cc1ccnc(NC(=O)CCC(=O)N(CC(=O)NCCc2ccccc2)Cc2cccs2)c1,9 (inactive)
3,CS/C(=C\C(=O)c1ccco1)Nc1ccccc1Cl,7 (inactive)
4,Cc1ccc(OCC(=O)Nc2ccc(-c3nnc(-c4ccco4)o3)cc2)cc1,50 (active)
5,CCc1ccccc1NC(=O)Cc1cn(C)c2ccccc12,10 (inactive)
6,CC(O)c1nc2ccccc2n1Cc1ccc([N+](=O)[O-])cc1 (centres undefined),7 (inactive)
7,Fc1ccccc1C(c1nnnn1Cc1ccc2c(c1)OCO2)N1CCN(Cc2ccccc2)CC1 (centres undefined),5 (inactive)
8,Fc1ccc(Cn2nnnc2C(c2cccs2)N2CCCCCC2)cc1 (centres undefined),62 (active)
9,Cc1ccccc1C(OCCN(C)C)C1CCCCC1 (centres undefined),13 (inactive)
10,CC(C)(C)NC(=O)NCc1ccco1,6 (inactive)
11,O=C(/C=C/Nc1ccccc1)c1cnc(-c2ccccc2)s1,49 (active)
12,COc1ccc(Cl)cc1N(CC(=O)N/N=C/c1ccc(OCC(N)=O)cc1)S(C)(=O)=O,10 (inactive)
13,Cc1cc(C)nc(/N=C2\NC(=O)CC(C(=O)O)N2c2ccc(Cl)cc2Cl)n1 (centres undefined),66 (active)
14,CCCn1c(SCC(=O)N2CCc3ccccc32)nnc1-c1ccncc1,7 (inactive)
15,Cc1ncoc1C(=O)N1CCCC(C(=O)c2ccc3c4c(cccc24)CC3)C1 (centres undefined),10 (inactive)
16,N#CCSc1nn(-c2ccc(F)cc2)c(=S)s1,24 (inactive)
17,O=C(CCCCn1c(=O)[nH]c2ccccc2c1=O)NCc1ccc2c(c1)OCO2,81 (active)
18,CCOC(=O)C(C)Sc1nnc(CSc2nc3nc(C)cc(C)n3n2)o1 (centres undefined),15 (inactive)
19,CS/C(=C\[N+](=O)[O-])Nc1ccc(C)cc1,12 (inactive)
20,O=C(NC1CC1)c1ccc(-c2ccccc2)cc1,11 (inactive)
21,COC(=O)c1c(NC(=O)CN(c2ccc(C)c(C)c2)S(C)(=O)=O)sc2c1CCCC2,7 (inactive)
22,O=C(COC(=O)CCC(=O)c1cccs1)NCc1ccco1,9 (inactive)
23,CCN(CC)C(=O)CC(c1ccc2c(c1)OCO2)c1c(OC)cc(OC)c2c(-c3ccccc3)cc(=O)oc12 (centres undefined),8 (inactive)
24,O=C(NCCCc1ccccc1)C1CCC(CNc2c(N3CCCCC3)c(=O)c2=O)CC1 (centres undefined),7 (inactive)
